# Laboratory results taken from PubChem BioAssay AID624071 (Southern Research Specialized Biocontainment Screening …, 2012).
# Activity calls are given as the source filed them. No rule for the calls is given here.
# Assay: Dengue virus CPE inhibition, flavivirus guanylyltransferase probe project, cell-based, secondary screen (AID 624071)
# Conditions: Dengue virus CPE inhibition assay, cell viability; series mostly up to 100 µM
row,SMILES,outcome
1,O=C(O)CSc1cc(NS(=O)(=O)c2ccc(Br)cc2)c2ccccc2c1O,inactive
2,O=[N+]([O-])c1cccc(S(=O)(=O)Nc2cc(SCc3ccccc3)c(O)c3ccccc23)c1,inactive
3,O=C(O)CSc1cc(NS(=O)(=O)c2cccc3cccnc23)c2ccccc2c1O,inactive
4,O=[N+]([O-])c1cccc(S(=O)(=O)Nc2cc(Sc3nc4ccccc4s3)c(O)c3ccccc23)c1,inactive
5,Cc1ccc(S(=O)(=O)Nc2cc(SCC(=O)O)c(O)c3ccccc23)cc1,inactive
6,O=C(O)CSc1cc(NS(=O)(=O)c2ccc(F)cc2)c2ccccc2c1O,inactive
7,Cc1cc(F)ccc1S(=O)(=O)Nc1cc(SCC(=O)O)c(O)c2ccccc12,inactive
8,O=S(=O)(Nc1cc(Cl)c(O)c2ccccc12)c1ccc(F)cc1,inactive
9,Cc1ccc(S(=O)(=O)Nc2cc(Sc3nc(C)cc(C)n3)c(O)c3ccccc23)cc1,inactive
10,O=S(=O)(Nc1cc(Sc2ccccc2)c(O)c2ccccc12)c1ccc(F)cc1,inactive
11,O=S(=O)(Nc1cc(SCc2ccccc2)c(O)c2ccccc12)c1ccc(Cl)cc1,inactive
12,O=C(O)CSc1cc(NS(=O)(=O)c2ccc(Cl)cc2)c2ccccc2c1O,inactive
13,Cn1c(=O)c2[nH]c(-c3ccccc3)c(O)c2n(C)c1=O,inactive
14,O=C(O)CSc1cc(NS(=O)(=O)c2cccc([N+](=O)[O-])c2)c2ccccc2c1O,inactive
15,Cn1c(=O)c2[nH]c(-c3ccc(Cl)cc3)c(O)c2n(C)c1=O,inactive
16,COc1ccc(OC)c(S(=O)(=O)Nc2cc(SCC(=O)O)c(O)c3ccccc23)c1,inactive
17,Cc1cc(C)c(S(=O)(=O)Nc2cc(SCC(=O)O)c(O)c3ccccc23)c(C)c1,inactive
18,O=S(=O)(Nc1cc(Sc2ncn[nH]2)c(O)c2ccccc12)c1ccc(F)cc1,inactive
